High-throughput results as filed in PubChem BioAssay.
A selection: hits, their analogues and other compounds. The true share with any hit is near 6.1%.
D1 PAM: human D1 dopamine receptor positive modulation; P21728; HEK293 TREx D1 cells, calcium flux, dopamine EC20 potentiation; potentiation, % at 10 µM; actives 0.036% (n = 360,000); AID 504651; in the data active = potentiation above about 30%; also: 0% is about no effect
Target sequence (P21728 whole entry, looked up): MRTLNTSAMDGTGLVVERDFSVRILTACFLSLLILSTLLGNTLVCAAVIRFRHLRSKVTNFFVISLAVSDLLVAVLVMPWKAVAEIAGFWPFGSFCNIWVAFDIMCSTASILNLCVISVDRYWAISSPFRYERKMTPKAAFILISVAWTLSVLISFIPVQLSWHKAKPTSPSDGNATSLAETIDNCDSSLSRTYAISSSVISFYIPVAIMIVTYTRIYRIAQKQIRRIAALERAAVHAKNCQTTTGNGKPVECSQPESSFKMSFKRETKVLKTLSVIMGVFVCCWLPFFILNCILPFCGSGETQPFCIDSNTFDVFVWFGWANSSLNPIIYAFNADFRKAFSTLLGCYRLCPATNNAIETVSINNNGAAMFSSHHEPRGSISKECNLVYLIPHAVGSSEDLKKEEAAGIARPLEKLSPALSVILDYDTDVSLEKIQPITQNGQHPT
D1 agonist: activates the human D1 dopamine receptor. activation, % at 2 µM. P21728. actives 1% (n = 360,000). HEK293 T-REx D1 cells, calcium flux, agonist mode. AID 504660; in the data active = activation above about 30%; also: 0% is about no effect
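Tetracycline-induced HEK293 TREx D1 cells, force-coupled to calcium signalling, were dye-loaded with a no-wash calcium kit. Compound was pin-added after a 10 s baseline. Fluorescence was read kinetically at 1 cycle/s for 180 s, with calcium rises flagged as agonism.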
ERG-DNA inh: inhibitors of human ERG Ets domain-DNA interaction | Potency, µM (doses to about 76.9 µM), for the others: top-dose FP activity, negative = inhibition, hits mostly inhibitors | fluorescence polarization, His-ERG Ets domain / labelled DNA | actives 0.028% (n = 370,000) | P11308 | AID 624246; active = well fitted inhibition curve with a large enough effect in the polarisation, with a control signal flat; inconclusive = small, poorly fitted or top-dose-only effect, or effect the other way, or a change in a side signal; inactive = no such curve, though single readings can be large or run the other way; the % refers to the polarisation;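 also: polarization taken with two DNA probes labelled with fluorescein and Texas red; potency is read from the fitted curve at half-maximal effect; % of control where 0% means no effect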
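His-tagged ERG Ets domain (1 uM in the protein solution; 300mM KCl, 50mM Tris-HCl, 1mM EDTA, 1mM DTT, pH 7.5) received compound, then a probe mix of 5 nM fluorescein-DNA and 100nM Texas-615-DNA. Fluorescence polarization was read for both dyes.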
D1 antagonist: blocks dopamine activation of the human D1 receptor | actives 3.2% (n = 360,000) | activity change, negative = inhibition, % at 10 µM | P21728 | AID 504652 | HEK293 TREx D1 cells, calcium flux, dopamine EC80; active compounds read low; in the data active = activity change below about -30%; also: % is scaled to controls: 0 for no effect and ±100 for the full control effect
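Compound effects on dopamine-evoked calcium signalling were measured in tetracycline-induced HEK293 Trex D1 cells. Dopamine at EC80 followed a 180 s compound pre-read, and fluorescence was tracked kinetically for 180 s more.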
DRD3 agonist: D3 dopamine receptor (human) agonism; D3R DiscoveRx beta-arrestin cells, luminescence, 90 min; max activation, %; P35462; actives 0.58% (n = 410,000); AID 652048; in the data active = max activation above about 30%; also: 0% is about no effect
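Cells at 1500/well, incubated overnight, then treated with pinned compounds (dopamine as control) for 90 min at 37 degrees C. DiscoveRx reagent added for 30 - 60 minutes at room temperature; luminescence read.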
D3 antag: antagonists of human D3 dopamine receptor; D3R cells, DiscoveRx beta-arrestin luminescence, antagonist mode; active compounds read low; max response, negative = inhibition, %; actives 2.5% (n = 360,000); in the data active = max response below about -50%; inconclusive = no clear call, values can overlap the other calls; also: % is scaled to controls: 0 for no effect and ±100 for the full control effect
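Cells plated overnight at 1500 cells/well, then exposed to library compounds with dopamine controls for 90 minutes at 37 degrees C. DiscoveRx reagent added for 30–60 minutes at room temperature; luminescence read, quantitative HTS format.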
Starred values were filed as active, the others as inactive; ? = inconclusive; . = no result shown; ! = a repeat was not active.

SMILES	D1 PAM	D1 agonist	ERG-DNA inh	D1 antagonist	DRD3 agonist	D3 antag
Cc1nn(-c2ccccc2)c(Cl)c1/C=N/Nc1ccc(S(=O)(=O)Nc2ccccc2C(=O)O)cc1[N+](=O)[O-]	0	1	2%	-32*	-22	?
CCOc1cccc(CNCc2ccncc2)c1	3	9	-6%	14	-2	8
Cc1nc(N2CCN(S(=O)(=O)c3ccc(Br)cc3)CC2)c2c(C)c(C)sc2n1	0	3	23%	-9	5	-55*
Cc1nn(CCCC(=O)NCCc2ccccc2)c(=O)c2nn(-c3ccccc3)c(C)c12	0	0	1%	-36*	-4	-17
CCN(CC(=O)Nc1c(F)cccc1F)C(=O)c1ccc2c(c1)NC(=O)C(C)S2 (stereo unspecified)	-5	0	10%	16	3	16
CN(Cc1ccc(Cl)s1)C(=O)CSc1nnc(C2CC2)n1C1CC1	-7	0	-6%	-3	8	3
CC(NC(=O)CN1C(=O)NC2(CCCC2)C1=O)c1ccc2ccccc2c1 (stereo unspecified)	-11	-1	0%	20	-8	-19
CC(=O)N=c1sc(S(N)(=O)=O)nn1C	-4	2	8%	14	-91	-121*
CC(Cc1ccccc1)NC(=O)c1cc2ccccc2o1 (stereo unspecified)	-20	48*	-4%	-7	0	4
COc1ccc(N2CCN(C(=O)C(=O)c3c[nH]c4ccccc34)CC2)cc1	0	3	1%	-15	3	-12
CC1(C)Cc2nc(Cl)c(C#N)cc2CO1	4	1	-5%	8	-19	-11
Fc1ccc(COc2cccc(CNCc3ccncc3)c2)cc1	-2	11	4%	-6	34*	15
O=C(O)CC(C(=O)OC1CCCCC1)N1CCOCC1 (stereo unspecified)	-3	1	.	-8	-4	-92*
COc1ccc(C(C[N+](=O)[O-])c2c(-c3ccccc3)cc3ccccn23)cc1OC (stereo unspecified)	-3	0	0%	12	-7	?
O=C(NNC(=S)NC(=O)c1cccc([N+](=O)[O-])c1)c1ccc(Br)cc1	-3	32*	-1%	4	17	-4
COc1ccc(SCC(=O)c2cc(C)c(OC(=S)N(C)C)c(C)c2)cc1	-3	4	-1%	-35*	0	-51*
CSc1ccc(CCNC(=O)c2ccc(-c3nc(COc4ccccc4)c(C)o3)cc2)cc1	0	0	4%	-63*	6	.
CCOC(=O)c1ccc(NC(=O)CCNS(=O)(=O)c2cccs2)cc1	12	2	-1%	5	4	9
O=C(CSc1nnc(C2CC2)n1CC1CCCO1)Nc1ccccc1Cl (stereo unspecified)	-4	-1	-11%	-6	-2	-4
Cc1onc(-c2c(Cl)cccc2Cl)c1C(=O)NCCCN1CCOCC1	-7	0	-5%	-10	-22	1
COc1ccc(NC(=O)Cn2c(=O)n(Cc3nc(-c4ccccc4)no3)c(=O)c3cc4c(cc32)OCO4)cc1Cl	-1	3	-1%	-3	-10	.
COc1cccc(-c2cc(C(=O)O)c3cc4ccccc4cc3n2)c1OC	.	.	.	.	-10	-12
Cc1cccc(NC(=S)NCCN2CCOCC2)c1C	-4	-1	1%	8	0	14
COc1ccc(CN2CCc3cc(OC)c(OC)cc3C2)cc1O	-4	1	2%	-48*	-56	-58*
COc1ccc(S(=O)(=O)N(CC(=O)NCCSc2ccccc2)c2ccc(Cl)cc2)cc1	2	36*	-11%	-8	-8	.
SMILES	D1 PAM	D1 agonist	ERG-DNA inh	D1 antagonist	DRD3 agonist	D3 antag
O=C(Nc1nc2ccccc2[nH]1)c1cccc(F)c1	6	1	25%	8	-1	-9
N#C/C(=C/C1=C(N2CCOCC2)C(=C/c2cccc([N+](=O)[O-])c2)/CC1)C(=O)Nc1ccccc1F	.	.	12%	.	39*	-17
C=CCN1CCN(C(=O)c2cc3c(s2)CCCC3)CC1	9	1	2%	-1	-26	-58*
c1ccc(-n2cnc3cc(NCc4ccncc4)ccc32)cc1	-4	10	-1%	-39*	3	-5
O=C(Nc1ccc(Cl)cc1)N1CCC(c2ccccc2)C1 (stereo unspecified)	-10	10	-2%	-33*!	-8	-5
COc1cc(NC(=O)C2=C(C)OCCS2)c(Cl)cc1C(=O)NCCN(C)C	5	2	-7%	-1	-11	-52*
O=C(NCCS(=O)(=O)NCc1cccs1)c1ccccc1	.	.	.	.	-14	-18
CCc1ccc(S(=O)(=O)c2nnn(-c3cccc(C)c3)c2N)cc1	1	64*	-4%	-30*	1	.
Cc1cc(OCCOCCN2CCCC2)ccc1C(C)C	0	5	-1%	6	-10	-58*
O=C(NC1CCN(Cc2ccccc2)CC1)C1COc2ccccc2O1 (stereo unspecified)	-15	3	8%	-15	1	-78*
Cc1nc2ccccc2c(=O)n1NC(=O)c1ccc([N+](=O)[O-])cc1Cl	-4	2	6%	0	-1	8
O=C(NCCc1c[nH]c2ccccc12)c1cnc2sccn2c1=O	4	5	9%	-13	8	20
CC(=O)Nc1cccc(-c2nc3ccccc3o2)c1	2	4	-3%	25	1	9
COc1ccccc1C(C)NCC(=O)NCc1ccc(C)cc1 (stereo unspecified)	0	2	-29%	18	-36	-58*
Cc1cccc(C(=O)NCCN2CCCC2)c1	3	0	-4%	-1	-6	-66*
COc1cccc(-c2ccc3c(N)c(C(=O)Nc4cc(C(F)(F)F)ccc4OC)sc3n2)c1	-1	4	3%	-35*	-7	.
CC(C)Cc1nnc(NC(=O)Nc2ccccc2)s1	0	5	0%	2	0	-6
NNc1nc(-c2ccccc2)cc(-c2ccccc2O)n1	.	.	-3%	.	-86	-100*
O=C(NCCCN1CCN(c2cccc(Cl)c2)CC1)C1(S(=O)(=O)c2ccc(Cl)cc2)CC1	-7	3	-1%	6	11	-57*
Cc1cc(N2CCN(c3ccccc3)CC2)n2cnnc2n1	4	3	-10%	-3	-19	.
CCN(CC)c1ccc2cc(C(C)=O)c(=O)oc2c1	0	146*	1%	7	-7	1
CSc1ccc(S(=O)(=O)NC2CCCCCC2)cc1	-4	14	.	-19	-5	12
CCCCNc1c2c3c(cccc3n(C)c1=O)C(=O)c1ccccc1-2	-7	326*	?	-47*	-5	12
O=C(c1cccs1)N1C[C@@H](n2cc(-c3ccc(F)cc3)nn2)[C@H](O)C[C@@H]1c1ccc(Cl)cc1	.	.	.	.	-6	27
COc1cc([N+](=O)[O-])c(OC)cc1SCc1n[nH]c(=S)n1-c1ccc(C)cc1	8	1	10%	7	-7	-22
O=c1[nH]cnc(O)c1Nc1cccc(Cl)c1	.	.	-7%	.	-1	-8
